SMILES strings stand for the structures. The panel holds about 79,000 compounds, 15% with a hit somewhere; the sample as a whole holds those more often. Unmarked numbers belong to inactive results. Active and inactive are the calls of the source. No stated cut-off is given here; in the data, active means growth inhibition above about 70%; inactive means the rest.

The nature of the first test: NCI Yeast Anticancer Drug Screen. Data for the rad50 strain (AID 155).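 Further: 0% = growth of vehicle-only cultures of the same strain.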 The conditions noted are these: S. cerevisiae rad50 strain growth inhibition; at 50.0 µM; active compounds read high. In outline:
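DNA repair mutant yeast, compound exposure, growth read-out; inhibition is taken relative to vehicle.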
With `CCC(C)(C)c1ccc(OCCOc2ccc(C(=O)O)cc2[N+](=O)[O-])cc1`, the growth inhibition was -4.1%.

As to `CC(C)CN(CC(C)C)/N=C/c1cc([N+](=O)[O-])ccc1O`, the growth inhibition is -11.7%.

In the case of `COc1ccc(C=Nc2c(N)[nH]c(=S)[nH]c2=O)cc1`, the growth inhibition was -15%.

Consider `O=C(OC1CCC(c2ccccc2)C1)c1cc([N+](=O)[O-])cc([N+](=O)[O-])c1` (stereo not given), for which the growth inhibition was 35%.

As to `O=C1c2ccccc2C(=O)N1Cl`, the growth inhibition was 8.7%.

On to `CCOC(=O)O/C(C)=C\c1ccccc1Cl`, for which the growth inhibition was 0.4%.

`CCC1(c2ccccc2)CCCC/C1=N/NC(N)=O` (stereo not given): the growth inhibition was 2.55%.

As for `Cc1ccc(S(=O)(=O)N/N=C/C(O)C(O)C(O)C(O)CO)cc1` (stereo not given), the growth inhibition was 5.9%.

In the case of `Cc1ccc(CO)cc1`, the growth inhibition was 13.9%.

As for `O=C(CN1CCCc2ccccc21)c1ccccc1`, the growth inhibition was 6.75%.

Regarding `C/C=C/C1OCC(C)([N+](=O)[O-])CO1` (stereo not given), the growth inhibition is 23.5%.

For `N=C(Oc1ccccc1)c1ccccc1`, the growth inhibition was -1.95%.

With `CCOC(=O)CN/N=C(\N)CSS(=O)(=O)O`, the growth inhibition is -5.25%.

As for `Cc1ccccc1N=CC(C=O)[N+](=O)[O-]` (stereo not given), the growth inhibition is -1.65%.

With `CCCCCCCCCCCCCCC[N+](C)(C)C`, the growth inhibition is 99.5% (active).

For `CC(=O)O[C@@H]1[C@H]2O[C@H]2[C@H]2O[C@@]2(COC(=O)c2ccccc2)[C@H]1OC(C)=O`, the growth inhibition was 12.8%.

For the molecule `CSc1nnc2c3ccccc3ccn12`, the growth inhibition is 4.9%.

`CC(=O)c1cccc(NC(=O)C(=O)C(C(=O)NN)c2ccccc2)c1` (stereo not given): the growth inhibition was 11.4%.

As for `CN1CCCn2c(nc3ccccc3c2=O)C1`, the growth inhibition is -1.4%.

For the molecule `O=C(O)Cc1ccc2ccccc2c1Br`, the growth inhibition was -8.5%.

As to `CCOC(=O)c1c(-c2ccc([N+](=O)[O-])cc2)c(C#N)n(-c2ccccc2)c1C`, the growth inhibition is -1.25%.

Turning to `Cc1[nH]c2c(C)ccc(C)c2c1CC(=O)O`, the growth inhibition was 29.7%.

With `CCOC(=O)c1c(O)csc1N`, the growth inhibition is 7.85%.

In the case of `O=CC1CCCc2ccccc21` (stereo not given), the growth inhibition is 17.1%.

For the molecule `CN(C)Cc1cc(O)c(O)c(CN(C)C)c1`, the growth inhibition was -16.6%.

`NCCNCCCNC(=O)c1cc(-c2ccccc2)nc2ccccc12`: the growth inhibition was -18.8%.

As to `O/N=C1\CC2(N3CCOCC3)CCC1(Cc1ccccc1)CC2`, the growth inhibition is 36%.

With `COC(=O)c1ccc(O)c(CN(C)C)c1`, the growth inhibition was 26.6%.

On to `C[N+]1(C)CCCC(CN2c3ccccc3Sc3ccccc32)C1` (stereo not given), for which the growth inhibition is 10.8%.

Regarding `Cc1nc(/N=C(/N)N(C)C)[nH]c(=O)c1C`, the growth inhibition was 1.7%.

Regarding `CC(C)(CC1(C)NC(=O)NC1=O)OCc1ccccc1` (stereo not given), the growth inhibition was -0.5%.

As to `CCCCCCn1c(=O)cc2n(c1=O)CCC2`, the growth inhibition is 30%.

For the molecule `CCOCC(=O)N[C@H]1CCc2cc(OC)c(OC)c(OC)c2-c2ccc(OC)c(=O)cc21`, the growth inhibition was 9.45%.

In the case of `COc1ccc(C=Nc2ccc(O)cc2)cc1`, the growth inhibition is 5.45%.

`O=C(Cc1ccccc1CC(=O)Oc1ccccc1)Oc1ccccc1`: the growth inhibition was 9.1%.

As to `COC(=O)C(=O)C(C(=O)c1cccc2ccccc12)c1nc2n(c1O)C(=N)N=N2` (stereo not given), the growth inhibition is 18.4%.

As for `CC(=O)ON=C(C1CC1)C1CC1`, the growth inhibition is -6%.

As to `O=[N+]1C=CC(=NN=c2ccn([O-])cc2)C=C1`, the growth inhibition was 33.9%.

With `Nc1c(Cl)cnn2nnnc12`, the growth inhibition was -7.5%.

In the case of `C=CCOC(=O)c1cccc(C(=O)OCC=C)c1`, the growth inhibition is 12.6%.

Another test in a line: NCI Yeast Anticancer Drug Screen. Data for the mec2-1 strain (AID 157). The conditions noted are these: S. cerevisiae mec2-1 strain, at 50.0 µM, active compounds read high. In outline: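 Compounds were applied to mec2-1 yeast cells. Their growth was then compared with that of vehicle-treated cultures to give growth inhibition.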
For the molecule `CCC(C)(C)c1ccc(OCCOc2ccc(C(=O)O)cc2[N+](=O)[O-])cc1`, the growth inhibition was 12.2%.

On to `CC(C)CN(CC(C)C)/N=C/c1cc([N+](=O)[O-])ccc1O`, for which the growth inhibition is 9%.

Take `COc1ccc(C=Nc2c(N)[nH]c(=S)[nH]c2=O)cc1`: the growth inhibition was -12.8%.

Take `O=C(OC1CCC(c2ccccc2)C1)c1cc([N+](=O)[O-])cc([N+](=O)[O-])c1` (stereo not given): the growth inhibition was 25.9%.

Consider `O=C1c2ccccc2C(=O)N1Cl`, for which the growth inhibition was -4.75%.

With `CCOC(=O)O/C(C)=C\c1ccccc1Cl`, the growth inhibition was -1.15%.

In the case of `CCC1(c2ccccc2)CCCC/C1=N/NC(N)=O` (stereo not given), the growth inhibition was -16.6%.

`Cc1ccc(S(=O)(=O)N/N=C/C(O)C(O)C(O)C(O)CO)cc1` (stereo not given): the growth inhibition was -5.15%.

Regarding `Cc1ccc(CO)cc1`, the growth inhibition is -6.7%.

On to `O=C(CN1CCCc2ccccc21)c1ccccc1`, for which the growth inhibition was 6.7%.

`C/C=C/C1OCC(C)([N+](=O)[O-])CO1` (stereo not given): the growth inhibition was 10.1%.

For `N=C(Oc1ccccc1)c1ccccc1`, the growth inhibition is -22.3%.

For `CCOC(=O)CN/N=C(\N)CSS(=O)(=O)O`, the growth inhibition is -17.4%.

Turning to `Cc1ccccc1N=CC(C=O)[N+](=O)[O-]` (stereo not given), the growth inhibition was -9.8%.

Take `CCCCCCCCCCCCCCC[N+](C)(C)C`: the growth inhibition is 99.3% (active).

In the case of `CC(=O)O[C@@H]1[C@H]2O[C@H]2[C@H]2O[C@@]2(COC(=O)c2ccccc2)[C@H]1OC(C)=O`, the growth inhibition was -25.2%.

Turning to `CSc1nnc2c3ccccc3ccn12`, the growth inhibition is 11.6%.

For `CC(=O)c1cccc(NC(=O)C(=O)C(C(=O)NN)c2ccccc2)c1` (stereo not given), the growth inhibition was 11.1%.

Take `CN1CCCn2c(nc3ccccc3c2=O)C1`: the growth inhibition is -4.65%.

As to `O=C(O)Cc1ccc2ccccc2c1Br`, the growth inhibition was 13.1%.

As for `CCOC(=O)c1c(-c2ccc([N+](=O)[O-])cc2)c(C#N)n(-c2ccccc2)c1C`, the growth inhibition was 36%.

Take `Cc1[nH]c2c(C)ccc(C)c2c1CC(=O)O`: the growth inhibition is -15.1%.

Regarding `CCOC(=O)c1c(O)csc1N`, the growth inhibition is 5.45%.

As to `O=CC1CCCc2ccccc21` (stereo not given), the growth inhibition was -20.5%.

Consider `CN(C)Cc1cc(O)c(O)c(CN(C)C)c1`, for which the growth inhibition was -19.9%.

Regarding `NCCNCCCNC(=O)c1cc(-c2ccccc2)nc2ccccc12`, the growth inhibition is -6.35%.

Take `O/N=C1\CC2(N3CCOCC3)CCC1(Cc1ccccc1)CC2`: the growth inhibition was 52.6%.

Consider `COC(=O)c1ccc(O)c(CN(C)C)c1`, for which the growth inhibition was -10.6%.

`C[N+]1(C)CCCC(CN2c3ccccc3Sc3ccccc32)C1` (stereo not given): the growth inhibition is -3.85%.

With `Cc1nc(/N=C(/N)N(C)C)[nH]c(=O)c1C`, the growth inhibition is -27.6%.

`CC(C)(CC1(C)NC(=O)NC1=O)OCc1ccccc1` (stereo not given): the growth inhibition is -30.1%.

Turning to `CCCCCCn1c(=O)cc2n(c1=O)CCC2`, the growth inhibition is 11.3%.

On to `CCOCC(=O)N[C@H]1CCc2cc(OC)c(OC)c(OC)c2-c2ccc(OC)c(=O)cc21`, for which the growth inhibition was -32.8%.

Regarding `COc1ccc(C=Nc2ccc(O)cc2)cc1`, the growth inhibition is -2.3%.

In the case of `O=C(Cc1ccccc1CC(=O)Oc1ccccc1)Oc1ccccc1`, the growth inhibition was -3.9%.

`COC(=O)C(=O)C(C(=O)c1cccc2ccccc12)c1nc2n(c1O)C(=N)N=N2` (stereo not given): the growth inhibition is 4.45%.

For the molecule `CC(=O)ON=C(C1CC1)C1CC1`, the growth inhibition was 3.5%.

In the case of `O=[N+]1C=CC(=NN=c2ccn([O-])cc2)C=C1`, the growth inhibition was 15.5%.

In the case of `Nc1c(Cl)cnn2nnnc12`, the growth inhibition is -17.4%.

On to `C=CCOC(=O)c1cccc(C(=O)OCC=C)c1`, for which the growth inhibition is 23.4%.

Values taken from PubChem BioAssay (NCI).
